Inhibition data for 93 molecules are collected here from PubChem BioAssay AID1029 (Sanford-Burnham Center for Chemical Genomics, 2008).

Each structure is given as a SMILES string. Hit rate of the full screen: of about 110,000 compounds, about 80 (0.07%) were called active. Shown is part of a subset that was picked to be rich in actives. Unmarked numbers belong to inactive results.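 Rule for the calls: active = inhibition above the mean of the plate negative controls plus 5 SD (cut at about 13% in these data); inactive = the rest.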

This experiment in a line: inhibitors of macrophage phagocytosis, primary screen, imaging, J774A.1 cells, IgG beads (AID 1029).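 Note: phagocytic index as fraction of beads internalized from green versus red external bead signal; plate controls were DMSO negative control for no effect and cytochalasin-D positive control for full effect.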 The note with it: J774A.1 macrophage IgG-bead phagocytosis, at 5 µM, hits give high values.
As usually defined, the inhibition is the drop in the measured response relative to a control, in per cent. As for `O=C(CN1CCc2ccccc21)NC(c1ccccc1)c1ccccc1`, the inhibition is -5.11%.

Take `COC(=O)c1sc(N)c(C(=O)OC)c1COC(=O)CNS(=O)(=O)c1ccc(C)cc1`: the inhibition is -11.5%.

As to `O=C(Nc1ccccc1)/C(=C/c1ccc([N+](=O)[O-])cc1)NC(=O)c1ccccc1`, the inhibition was -6.22%.

As to `CCN(CC)S(=O)(=O)c1cc([N+](=O)[O-])ccc1N=Nc1c(O)n(C)c2ccccc12`, the inhibition is -7.04%.

For the molecule `Cc1cccc(NC(=S)N(CCN(C)C)C(C)c2ccco2)c1` (stereo not drawn), the inhibition is -6.2%.

For the molecule `CCc1ccc(NC(=O)CC2C(=O)NCCN2C(=S)Nc2ccccc2)cc1` (stereo not drawn), the inhibition is 0.25%.

As for `CCNc1ccc(C(=O)OCC(=O)N2c3ccccc3NC(=O)C2(C)C)cc1[N+](=O)[O-]`, the inhibition was -2.95%.

Regarding `CC(C)C(C)(C#N)NC(=O)CSc1nc2scc(-c3ccccc3)c2c(=O)[nH]1` (stereo not drawn), the inhibition is -2.01%.

On to `CC1=C[C@H]2Cc3cc(C)cc(C)c3S(=O)(=O)[C@@H]2C=C1`, for which the inhibition is -2.51%.

For the molecule `Cc1nc2c(C(=O)NCc3cccs3)cnn2c(C)c1Cc1ccc(F)cc1`, the inhibition was -10.6%.

As to `CC(=O)c1c(N2CCN(c3ccc(F)cc3)CC2)nc(=S)n(-c2ccccc2)c1C`, the inhibition is -2.05%.

With `CCC(=O)/C=C1\Sc2ccccc2N1CC`, the inhibition was -1.58%.

With `N=C1C(=O)OCC1c1ccccc1NC(=O)CN1CCCCC1` (stereo not drawn), the inhibition was -1.24%.

Consider `COC(=O)/C(=C1\Oc2ccc(C(C)(C)C)cc2S1)C(F)(F)F`, for which the inhibition was 7.86%.

Regarding `Cc1[nH]n(-c2ccccc2)c(=O)c1/C=N/NC(=O)c1ccoc1C`, the inhibition is 3.58%.

Take `O=C(O)c1ccc2c(c1)C(=O)N(NC(=O)c1ccc(O)cc1)C2=O`: the inhibition was -5.14%.

Turning to `CC(=O)c1ccc(NC(=S)NC(=O)CC(C)C)cc1`, the inhibition is -4.19%.

Turning to `Cc1ccc(NC(=O)CSCC(=O)NC2CCCCC2)cc1`, the inhibition is 6.8%.

For `COc1cc(NC(=O)Nc2ccc(C)cc2)cc([N+](=O)[O-])c1`, the inhibition is -5.65%.

For the molecule `CCCn1c(=O)c2c(C(F)(F)F)cc(-c3cccs3)nc2n(CCC)c1=O`, the inhibition is 1.31%.

For `CCOc1ccccc1N1CCN(C(=S)Nc2ccc(S(N)(=O)=O)cc2)CC1`, the inhibition was -1.85%.

Regarding `CN(C)C(CNC(=O)c1ccc(S(=O)(=O)NCc2ccco2)cc1)c1ccccc1` (stereo not drawn), the inhibition was -2.95%.

Turning to `Cc1cc(NCc2ccco2)n2c(nc3ccccc32)c1C#N`, the inhibition was -1.3%.

In the case of `CC(=O)Nc1cccc(/C(C)=N/NC(=O)c2c(-c3ccccc3Cl)noc2C)c1`, the inhibition was -2.62%.

As for `CCCCC(=O)Nc1ccc(C(=O)Nc2cc(C(F)(F)F)ccc2Cl)cc1`, the inhibition is -2.66%.

For the molecule `S=C(NCc1ccc(Cl)cc1)NC1CCCCC1`, the inhibition was -3.92%.

As to `O=C(NC(=S)Nc1cc(C(F)(F)F)ccc1N1CCOCC1)c1ccc(-c2cccc(Cl)c2)o1`, the inhibition is -11.9%.

For the molecule `CCCc1nc(SCC(=O)Nc2ccc(S(=O)(=O)N(C)C)cc2)c2ccccc2n1`, the inhibition is -8.66%.

Take `COc1ccc(OCc2cn3c(C)cc(C)nc3n2)cc1`: the inhibition was -0.34%.

On to `COc1ccc(N2C(=O)C(O)C2c2ccc(C)cc2)cc1` (stereo not drawn), for which the inhibition is -1.93%.

For the molecule `CCCC/S(C)=N/S(=O)(=O)c1ccc(C)cc1` (stereo not drawn), the inhibition was -3.8%.

Take `CCCCN(CC)C(=O)c1ccc2c(c1)OCO2`: the inhibition was 1.32%.

Turning to `COCCn1c(SCC(=O)Nc2ccc3c(c2)CCC3)nc2ccccc2c1=O`, the inhibition was -6.84%.

With `Cc1cc(Cl)ccc1OCCCC(=O)NCc1ccncc1`, the inhibition was 1.98%.

As to `CC(=O)Nc1ccc(S(=O)(=O)NC2(C(F)(F)F)C(=O)Nc3c2c(=O)[nH]c(=O)n3Cc2ccccc2)cc1` (stereo not drawn), the inhibition is -1.92%.

Consider `Cc1cc(/C=C2\SC(=Nc3ccc(N4CCOCC4)cc3)N(C)C2=O)c(C)n1-c1cccnc1`, for which the inhibition was -0.72%.

In the case of `Cc1ccc(-n2[nH]c(C)c(/C=N/NC(=O)c3cccc([N+](=O)[O-])c3)c2=O)cc1C`, the inhibition was -4.72%.

As for `CCS(=O)(=O)N1Cc2ccccc2CC1C(=O)Nc1nc2ccc(F)cc2s1` (stereo not drawn), the inhibition is 7.2%.

Regarding `CCCCN(CC)C(=S)Nc1ccc2nc3n(c(=O)c2c1)CCCCC3`, the inhibition is -7.14%.

For `COc1ccc(C)cc1NC(=O)C(OC(=O)c1cccc(S(=O)(=O)N(C)c2ccccc2)c1)c1ccccc1` (stereo not drawn), the inhibition was -5.86%.

`CN(c1nc2ccccc2n2c(-c3ccco3)nnc12)S(=O)(=O)c1ccccc1`: the inhibition was 14.8% [artifact] (active).

`CCCOC(=O)c1ccc(N2C(=O)c3ccccc3C2=O)cc1`: the inhibition is -13.4%.

`Cc1ccccc1OCC(=O)Nc1nc(C)c(C(=O)N(C)C)s1`: the inhibition is -2.14%.

As for `CC(=O)c1c(C)n([O-])c2ccccc2[n+]1=O`, the inhibition is 79.2% (active).

Take `O=C(N/N=C/c1coc2ccccc2c1=O)c1cc2ccccc2o1`: the inhibition is -4.52%.

Take `Cc1nc2ccccc2nc(C)c1=NOCc1ccc(Cl)cc1Cl`: the inhibition is -8.1%.

On to `COc1cc(/C=C/C(=O)N2c3ccccc3Sc3ccc(C(F)(F)F)cc32)cc(OC)c1OC`, for which the inhibition is -3.45%.

With `COc1ccc(NC(=S)NC2CCS(=O)(=O)C2)cc1` (stereo not drawn), the inhibition is -3.06%.

As for `NC1=C([N+](=O)[O-])C(c2ccccc2)C2=C(CCCC2=O)O1` (stereo not drawn), the inhibition was -3.95%.

Turning to `O=C(NC1CCN(Cc2ccccc2)CC1)c1c(F)cccc1F`, the inhibition is 2.58%.

On to `COC(=O)c1ccccc1NC(=S)NC(=O)c1ccccc1F`, for which the inhibition is -2.31%.

On to `Cc1cc(F)ccc1S(=O)(=O)Nc1ncnc2scc(-c3ccc(F)cc3)c12`, for which the inhibition is 0.71%.

As to `CC(=O)Nc1ccc(/C(C)=N/NC(=O)CN(c2ccccc2Br)S(C)(=O)=O)cc1`, the inhibition was -1.53%.

Consider `C/C(=N\NC(=O)Cc1ccc(F)cc1)c1ccc(F)cc1`, for which the inhibition was -0.05%.

As to `Cc1c(Cl)c([N+](=O)[O-])nn1CCCC(=O)Nc1cc(Cl)ccc1Cl`, the inhibition was -3.17%.

Regarding `c1coc(-c2nc3nc4ccccc4n3nc2-c2ccco2)c1`, the inhibition was -0.8%.

For `C=CCn1c(SCc2ccc(Cl)c(Cl)c2)nnc1C(CO)NC(=O)c1ccc(OC)cc1` (stereo not drawn), the inhibition is -2.58%.

Take `Cc1ccc(N=C2NC(=O)c3cccc([N+](=O)[O-])c32)cc1`: the inhibition is -5.47%.

With `O=C(/C=C\c1cn(-c2ccccc2)nc1-c1cccs1)N1CCOCC1`, the inhibition was -5.61%.

For the molecule `CCOC(=O)CNC(=O)/C=C/c1c(Cl)cccc1Cl`, the inhibition was -2.32%.

Regarding `CC1CN(S(=O)(=O)c2ccc(C(=O)Nc3sccc3C(N)=O)cc2)CC(C)O1` (stereo not drawn), the inhibition was -5.22%.

For the molecule `CCC1CCc2c(sc(NC(C)=O)c2C#N)C1` (stereo not drawn), the inhibition is -7.48%.

Take `Cc1ccc(/C=C/C(=O)Nc2cc(S(=O)(=O)N3CCCCCC3)ccc2OCC(F)(F)F)o1`: the inhibition is -12.4%.

Take `C/C(=N\N1CCN(Cc2ccc(C)cc2)CC1)c1ccco1`: the inhibition was -3.06%.

For `CC(=O)c1ccc2c(c1)c1ccccc1n2CC(C)C`, the inhibition was 0.3%.

Take `S=C(NCCc1ccccc1)NCC1CCCO1` (stereo not drawn): the inhibition is 2.03%.

With `COc1ccc(Cc2nnc(N/N=C/c3ccccc3O)[nH]c2=O)cc1OC`, the inhibition was -6.04%.

Turning to `COc1ccc(C2CC(c3ccccc3)=NN2C(=O)CSc2nccc(=O)[nH]2)cc1` (stereo not drawn), the inhibition was -11.3%.

On to `COc1cc(/C=C/C(=O)O)cc(S(=O)(=O)Nc2ccccc2SC)c1OC`, for which the inhibition is -5.74%.

In the case of `O=C1NC(c2ccccc2)CCC1(Cl)Cl` (stereo not drawn), the inhibition is 2.89%.

Consider `CN(C)c1ccc(/C=N/NC(=O)c2ccc(Cn3cc(Br)cn3)o2)cc1`, for which the inhibition was -0.35%.

As for `Cc1ccc(N(Cc2cc3ccccc3[nH]c2=O)C(=O)c2cccs2)cc1`, the inhibition was 0.22%.

Turning to `CCc1cccc(NC(=O)CCC(=O)O)c1`, the inhibition was -2.13%.

Consider `COC(=O)c1ccccc1NS(=O)(=O)c1ccc2[nH]c(=O)[nH]c2c1`, for which the inhibition was -2.75%.

As to `COCCCNC(=S)NC(=O)c1ccccc1`, the inhibition was -6.86%.

As to `Cc1ccc(C)c(NC(=O)CCC(=O)NNC(=O)c2cccs2)c1`, the inhibition was 1.58%.

Take `CN(C)CCNC(=O)/C(=C/c1cccc([N+](=O)[O-])c1)NC(=O)c1ccccc1`: the inhibition was -4.59%.

On to `COc1ccc(/C=C/C(=O)OCC(=O)NCc2cccs2)cc1OC`, for which the inhibition is -8.33%.

As to `COc1cc(C2C(N3C(=O)c4ccccc4C3=O)C(=O)N2c2ccc(C)c(C)c2)cc(OC)c1OC` (stereo not drawn), the inhibition was -9.54%.

For `CO/N=C(\N)c1ccc([N+](=O)[O-])cc1`, the inhibition is -3.92%.

With `Cc1ccc(C)c(OCC(=O)N2CCN(C(=O)c3ccco3)CC2)c1`, the inhibition is -4.31%.

Take `COC(C(=O)NCc1ccccc1C)c1ccccc1` (stereo not drawn): the inhibition is -6.05%.

Take `O=C1OC(OC(=O)c2ccccc2Br)C(N2CCOCC2)=C1Cl` (stereo not drawn): the inhibition is -11.1%.

Turning to `O=C(CSc1nnc(-c2ccncc2)o1)NCc1ccc(Cl)cc1`, the inhibition was -5.78%.

For the molecule `O=[N+]([O-])c1cccc(C2=NCCS2)c1`, the inhibition was 0.05%.

Turning to `CC1=C(C)CC(C(=O)NNC(=O)c2csc3c2CCC(C(C)(C)C)C3)C(C(=O)O)C1` (stereo not drawn), the inhibition is -3.56%.

`COCC(=O)Nc1cc(C(=O)OC)cc(C(=O)OC)c1`: the inhibition is -2.4%.

As to `COCCNC(=S)N/N=C/c1c(C)[nH]c2ccccc12`, the inhibition is -8.64%.

`COCCNC(=O)c1ccccc1NS(=O)(=O)c1ccc(C)c([N+](=O)[O-])c1`: the inhibition was -2.99%.

On to `COc1cc(C(=O)NNC(=O)c2ccc(S(=O)(=O)N3CCCCC3)cc2)cc(OC)c1OC`, for which the inhibition was -4.43%.

Regarding `COc1ccc(OCC(=O)Nc2cc(C)c(Cl)cc2OC)c([N+](=O)[O-])c1`, the inhibition is -2.85%.

In the case of `C=CCc1ccccc1OCC(=O)N/N=C/c1ccccc1OCC`, the inhibition is 1.26%.

`COCCNc1cc(NCCOC)c([N+](=O)[O-])cc1[N+](=O)[O-]`: the inhibition is -0.9%.
